Out of some 340,000 compounds screened, about 1,700 (0.5%) were called active. Many of the other results were omitted from the sample, so actives are more common in it than they were. Unmarked numbers belong to inactive results. No stated cut-off is given here; in the data, active means inhibition above about 40%; inactive means the rest.

Experimental findings from PubChem BioAssay AID504462 (Sanford-Burnham Center for Chemical Genomics, 2011) are described below.

In this test the target is Cysteine protease ATG4B (Homo sapiens) (UniProt Q9Y4P1). Put plainly: blockers of ATG4B cysteine protease activity – biochemical, fluorescence, uHTS, primary screen (AID 504462). The note with it: ATG4B cleavage of LC3-PLA2, NBD-HPC fluorescence, 1 h; at 8.33 µM; active compounds read high.
Chain of Cysteine protease ATG4B (Homo sapiens) (Q9Y4P1 whole entry, looked up): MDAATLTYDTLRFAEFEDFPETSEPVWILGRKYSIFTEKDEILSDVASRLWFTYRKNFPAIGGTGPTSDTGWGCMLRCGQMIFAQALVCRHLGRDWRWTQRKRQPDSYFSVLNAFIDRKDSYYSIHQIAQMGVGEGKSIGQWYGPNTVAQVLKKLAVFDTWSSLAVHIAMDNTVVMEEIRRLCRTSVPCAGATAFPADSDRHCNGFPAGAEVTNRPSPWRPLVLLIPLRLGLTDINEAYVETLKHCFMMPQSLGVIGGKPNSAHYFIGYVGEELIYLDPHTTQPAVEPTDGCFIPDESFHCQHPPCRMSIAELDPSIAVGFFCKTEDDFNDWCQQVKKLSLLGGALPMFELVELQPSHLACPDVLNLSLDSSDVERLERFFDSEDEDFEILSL
As for `O=[N+]([O-])/C=C/c1ccc2c(ccn2Cc2ccccc2)c1`, the inhibition was 5.14%.
For the compound `CC(=O)NC1(c2cccc(F)c2)CCN(CC(=O)NC(C)C)CC1`, the inhibition was -3.58%.
Next, `COc1ccccc1CCNC(=O)CSc1nnc2ccc(-c3cccnc3)nn12`: 0.74%; `O=C(c1cccs1)N1CCN(Cc2ccc3c(c2)OCO3)CC1`: -7.13%; `Cc1sc2nc(CC(N)=O)[nH]c(=O)c2c1-c1ccccc1`: 5.21%.
`CCNC(=S)Nc1cccc(Cl)c1C`: the inhibition is -7.76%.
Consider `COc1ccc(C)cc1NC(=O)CSc1nnc2ccc(-c3ccccn3)nn12`, for which the inhibition is -1.16%.
As for `Cc1ccccc1OCc1nnc(SCC(=O)N2c3ccccc3Sc3ccc(Cl)cc32)o1`, the inhibition is -8.7%.
Regarding `Cc1nc([N+](=O)[O-])nn1C12CC3CC(CC(Br)(C3)C1)C2`, the inhibition is 2.28%.
As to `CC(OC(=O)c1ccc(-n2cnnn2)cc1)C(=O)NCc1ccccc1` (stereo unspecified), the inhibition was -0.42%.
In the case of `Cc1nc2sc3c(c2c(=O)n1NC(=O)CCl)CCCC3`, the inhibition is -3.09%.
Next, `COc1ccc(OC)c2c(N)c(C#N)c(C(F)(F)C(F)(F)F)nc12`: 3.2%; `Cc1ccc(S(=O)(=O)N(Cc2cccc([N+](=O)[O-])c2)C(=O)N2CCN(C)CC2)cc1`: 3.55%.
Next, `O=C(CN1C(=O)C2C3C=CC(C3)C2C1=O)NCC1COc2ccccc2O1` (stereo unspecified): 0.03%.
For the compound `COc1ccc(Br)cc1/C=N/Nc1ccc(S(=O)(=O)Nc2ccccc2C(=O)O)cc1[N+](=O)[O-]`, the inhibition was 12.8%.
The value for `COc1ccc2c(c1)CCc1c(C(=O)N3CCc4ccccc4C3)noc1-2` was 55.6% (active); that for `Cc1nc(SCC(=O)N2CCc3ccccc3C2)c2c(C)c(C)sc2n1` was 71.6% (active).
As to `COc1ccc(C)cc1N(C)C(=O)c1coc(=O)c2ccccc12`, the inhibition is -10%.
In the case of `COc1nc(NC2CCCCC2)nc(N2CCCCCC2)n1`, the inhibition was 15.7%.
In the case of `CCC(C)N(C(=O)COC(=O)C1C(C(=O)OC)=C(C)NC(C)=C1C(=O)OC)C1CCS(=O)(=O)C1` (stereo unspecified), the inhibition is -4.18%.
Next, `Cc1cccc(N2CCN(C(c3ccc(N(C)C)cc3)c3nnnn3C(C)(C)C)CC2)c1C` (stereo unspecified): -1.38%.
The value for `CCOC(=O)c1c(-c2ccccc2)oc2cc(Br)c(O)c(C=O)c12` was 49.9% (active).
With `CC(Sc1nnc(-c2ccccc2F)n1C1CC1)C(N)=O` (stereo unspecified), the inhibition was -8.94%.
In the case of `CCOc1ccccc1Nc1ccc(C(=O)O)cc1[N+](=O)[O-]`, the inhibition is -16.2%.
`Cc1cccc(C)c1N1C(=O)CN(Cc2ccccc2)C1=S`: the inhibition was 82.4% (active).
Next, `O=C(NCC1COc2ccccc2O1)C1(c2ccccc2)CCCC1` (stereo unspecified): 4.25%; `COc1ccc(N(CC(=O)Nc2ccc(C)cc2C)S(=O)(=O)c2ccccc2[N+](=O)[O-])c(OC)c1`: -12.7%; `Cc1ccc(Sc2cc(C(=O)c3ccccc3C(=O)O)ccc2[N+](=O)[O-])cc1`: -10.7%.
Next, `COC(=O)[C@H](Cc1ccccc1)NC(=O)[C@@H]1C[C@H]1[C@@H](NC(=O)OCc1ccccc1)c1ccccc1`: 3.57%; `N#CCN(C(=O)COC(=O)C1CC2CCCC(C1)C2=O)c1ccccc1` (stereo unspecified): 1.42%.
Next, `Cc1cccc(NC(=S)NCCc2ccc(Cl)cc2)c1C`: 48.4% (active).
Take `Cc1cccc(NC(=S)Nc2ccc(Cl)c(Cl)c2)c1`: the inhibition is 41.4% (active).
Next, `C/C=N/NC(=O)CCCC(=O)N/N=C/C`: -3.09%; `CCOc1ccc(CCNC(=O)COC(=O)CCS(=O)(=O)c2ccc(C)cc2)cc1OCC`: -3.02%.
Next, `CN(c1ccccc1)S(=O)(=O)c1cccc(NC(=O)Cc2ccc(Cl)cc2)c1`: -14.9%; `CC(=O)c1c(C)n(-c2ccc(N(C)C)cc2)c2ccc(OCC(N)=O)cc12`: 82.1% (active).
The value for `COC(=O)N/N=C/c1c[n+]([O-])c2ccccc2[n+]1[O-]` was -2.96%; that for `Fc1ccc2c(c1)C(c1cccnc1)=NNC(c1cccs1)=N2` was -1.31%.
Regarding `CCc1ccc(-n2c(SCc3cc(=O)n4cc(Br)ccc4n3)nc3[nH]ncc3c2=O)cc1`, the inhibition was -11.3%.
Next, `O=C(COC(=O)c1cc(=O)[nH]c2ccccc12)Nc1nc(-c2cccc(Br)c2)cs1`: -32.4%; `Cc1c(Cl)cccc1NC(=S)NCc1ccc2c(c1)OCO2`: 57.9% (active); `COc1ccc2c(c1)CCc1c(C(=O)N3CCCC3)noc1-2`: -6.35%.
Regarding `CC(C)(C)c1ccc(C(=O)NCc2ccco2)cc1`, the inhibition is -10.7%.
The value for `CCN1CCN(c2c(Cl)cccc2NC(=O)c2ccc(Br)o2)CC1` was 56.4% (active).
The value for `CCc1ccc(N(CC(=O)Nc2sc3c(c2C(=O)OC)CCCC3)S(C)(=O)=O)cc1` was -5.39%; that for `CC(=O)c1cnc(-c2ccccc2)s1` was -11.9%; that for `CCc1nc(N2CCN(C(C)=O)CC2)c2c3c(sc2n1)CCCC3` was 45.4% (active).
For `CCCc1nc2c(c(=O)c3ccccc3n2C)c(=O)n1C1CCCCCC1`, the inhibition was 41.3% (active).
Next, `CSCCC(NS(=O)(=O)c1ccc2c(c1)oc(=O)n2C)C(=O)NCc1ccccc1` (stereo unspecified): -9.32%; `N#Cc1c(-c2ccccc2)nc(SCc2cccc(C(F)(F)F)c2)[nH]c1=O`: 34.9%; `Cn1cc[n+](C)c1COc1ccc(C=O)cc1`: 6.27%.
For the compound `O=C(COc1ccc(Br)cc1F)NCC1(N2CCCCC2)CCCCC1`, the inhibition was 1.03%.
Next, `CCN1C[C@@H]2[C@@H]3C(=O)N(Cc4ccccc4)C(=O)[C@@H]3[C@](C)(C1=O)N2C(=O)c1ccc(C(C)(C)C)cc1`: -18.2%.
The value for `CC(=O)N1CCN(C(=O)c2cc(-c3ccc(Cl)s3)nc3ccccc23)CC1` was 2%; that for `CN(C)Cc1ccc(F)cc1Sc1cc(Cl)ccc1Cl` was 43.6% (active); that for `CCOCC(=O)Nc1ncc(S(=O)(=O)c2ccc([N+](=O)[O-])cc2)s1` was -0.99%.
The value for `Cn1cc(Cl)c(C(=O)NNC(=S)Nc2cccc(Cl)c2)n1` was -0.09%.
Consider `CCOc1ccc(-n2c(SC(C)C(=O)OC)nc3c(c2=O)SCC3)cc1` (stereo unspecified), for which the inhibition is 46.2% (active).
Turning to `COc1ccc(NC(=O)CSc2nnc(Cc3ccccc3)c(=O)n2N)cc1`, the inhibition was -4.35%.
The value for `CCC(=O)c1cc2c(cc1NC(=O)c1cccs1)OCCO2` was -18.9%; that for `Cc1ccc(NNC(=O)C2CCC2)cc1C` was -8.25%.
With `Cc1ccc(-c2nnn(CC(=O)N(CCO)C(C(=O)NC(C)(C)C)c3ccncc3)n2)cc1` (stereo unspecified), the inhibition was 3.82%.
Next, `Cc1ccc(Nc2cc(=O)n(C3CCCCC3)c(=O)[nH]2)cc1C`: 49.4% (active); `COc1ccc(CNC(=O)C2(CC3CC(c4ccccc4)=NO3)CCN(C(=O)c3cccc(O)c3)CC2)cc1` (stereo unspecified): -7.3%; `O=C(O)C1C2C=CC(C2)C1C(=O)NCc1ccccc1` (stereo unspecified): 1.32%.
Take `CCCc1nc2sc3c(c2c(=O)n1NC(=O)CCCl)CCCC3`: the inhibition is 10.3%.
As to `O=C(c1ccc(CSc2ccccc2)cc1)N1CCCCCC1`, the inhibition is 15.3%.
`O=C(c1cnn(-c2ccc(Cl)cc2)c1)c1ccccc1O`: the inhibition is 14.8%.
As to `COc1cnc(-c2ccccn2)nc1Oc1ccc(C(C)(C)C)cc1`, the inhibition was 59.3% (active).
Turning to `CCCC1=Nc2cc(C(=O)NCCN3CCCC3)ccc2Sc2ccccc21`, the inhibition is 3.01%.
The value for `COc1ccc(S(=O)(=O)/N=C2\C=C(NS(=O)(=O)c3ccccc3)C(=O)c3ccccc32)cc1` was -24.5%; that for `O=C(CNC(=O)c1ccccc1)NCC(=O)OCc1ccc(Cl)cc1` was -3.69%.
The value for `Fc1ccc2[nH]c3c(N4CCN(Cc5ccc6c(c5)OCO6)CC4)ncnc3c2c1` was 48.4% (active); that for `COc1ccc2c(c1)C(c1cccs1)=NNC(c1cccnc1)=N2` was 0.69%.
`CN1C(=O)[C@H]2[C@@H](C3CC3)N3C(=O)CN(Cc4ccccc4)C(=O)[C@@]3(C)[C@H]2C1=O`: the inhibition was 0.76%.
For `CC1CCN(CC(=O)c2c[nH]c3ccccc23)CC1`, the inhibition was -5.44%.
Next, `COc1ccc(/C=C2/CCCc3ccccc3C2=O)cc1`: 42.3% (active); `O=C(Cn1cc(/C=N/NC(=O)c2cccc(C(F)(F)F)c2)c2ccccc21)Nc1ccc(F)cc1`: 5.83%.
As to `Cn1nc(C(C)(C)C)c(NC(=O)c2sccc2Cl)c1C(C)(C)C`, the inhibition was 8.72%.
Take `COCC(C)n1c(SCC(=O)NC2CCCCC2C)nc2ccccc2c1=O` (stereo unspecified): the inhibition is -0.82%.
Next, `CCc1ccccc1NC(=O)CCOc1ccccc1`: -0.7%; `C=C(C)CSc1nc(N)c2c3c(sc2n1)CCC3`: 17.7%.
The value for `CCCCn1c(N)c(N(CC)C(=O)c2ccccc2C(F)(F)F)c(=O)[nH]c1=O` was 1.66%.
Next, `CCc1ccc(N2CC(C(=O)Nc3ccc(S(=O)(=O)Nc4nccs4)cc3)CC2=O)cc1` (stereo unspecified): -16.4%; `CN(C)c1cc(N)c2ccccc2n1` (tested in a mixture with another compound): -6.07%.
As for `Cc1ccccc1CCNC(=O)C1CCC(=O)N(Cc2ccc(Cl)cc2)C1` (stereo unspecified), the inhibition was 0.05%.
The value for `COc1ccc(-n2cnnc2SCC(=O)Nc2cccc([N+](=O)[O-])c2)cc1` was -7.34%.
On to `CC1CCN(C(=O)c2ccc(CSc3ccc(Cl)cc3)cc2)CC1`, for which the inhibition was 44% (active).
Turning to `COCCN1C=C2C(=O)C(C)(OC(=O)C3CCCC3)C(=O)C=C2C=C1c1ccsc1` (stereo unspecified), the inhibition was 2.63%.
The value for `CCn1c2ccccc2c2cc(CC(N)=O)ccc21` was 25%; that for `CC(=O)C1(C)N(O)C(C)(C)C(c2cccs2)=[N+]1[O-]` (stereo unspecified) was 6.58%.
The value for `Cc1cc(NC(=O)c2ccco2)c(=O)n(Cc2c(F)cccc2Cl)c1` was 4.88%; that for `Cc1c(Cl)c([N+](=O)[O-])nn1Cc1ccc(C(=O)N/N=C\c2cc(Cl)ccc2O)o1` was 64.3% (active).
The value for `O=C(O)c1ccccc1/C=N/Nc1ccc(S(=O)(=O)Nc2ccc(Cl)cc2)cc1[N+](=O)[O-]` was 1.28%.
On to `Nc1c(Cl)cc(-c2csc(N3CCCC3c3nc4cc(Cl)c(Cl)cc4n3CCOCCO)n2)cc1Cl` (stereo unspecified), for which the inhibition was -22.9%.
With `COc1ccc(NC(=O)C2CCC(CNc3c(N4CCCCC4)c(=O)c3=O)CC2)c(OC)c1` (stereo unspecified), the inhibition was 26.1%.

As usually defined, the inhibition is the relative decrease from the control value, in per cent.
